According to PubChem BioAssay (NCI):
The panel holds about 83,000 compounds, 20% with a hit somewhere; the sample as a whole holds those more often.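 Single-dose data. Exposure time 48 hours. Values below 10 considered active.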 The source made the active and inactive calls.

Tests used:
Test in all cases: NCI-60 one-dose screen, 48 h (100 = growth as untreated, 0 = no growth, -100 = all killed)
HCT-15 colon = settings: 10 µM unless noted
HT29 colon = settings: 10 µM unless noted
SNB-75 CNS = settings: 10 µM unless noted
SNB-19 CNS = settings: 10 µM unless noted
U251 CNS = settings: 10 µM unless noted
PC-3 prostate = settings: 10 µM unless noted
SK-MEL-5 melanoma = settings: 10 µM unless noted
UACC-62 melanoma = settings: 10 µM unless noted
LOX IMVI melanoma = settings: 10 µM
SK-MEL-28 melanoma = settings: 10 µM unless noted

Measured: growth

CC1(C)CC[C@]2(C(=O)O)CC[C@]3(C)C(=CCC4[C@@]5(C)C[C@@H](O)[C@@H]6OC(c7ccc(F)cc7)OC[C@@]6(C)C5CC[C@]43C)C2C1 (stereo partly drawn)
inactive: HCT-15 colon 13.4% | HT29 colon 25.4% | SNB-75 CNS 82.3% | SNB-19 CNS 34.9% | U251 CNS 14.7% | PC-3 prostate 17.6% | SK-MEL-5 melanoma 17.2% | UACC-62 melanoma 45.5% | LOX IMVI melanoma 19.9% | SK-MEL-28 melanoma 53.9%

COc1cc2c(c(OC)c1OC)C(=O)CC(c1cccc(NC(=O)c3cc(NC(=O)[C@@H](N)CO)ccc3C)c1)O2 (stereo partly drawn)
inactive: HCT-15 colon 110% | HT29 colon 102% | SNB-75 CNS 135% | SNB-19 CNS 109% | U251 CNS 112% | PC-3 prostate 107% | SK-MEL-5 melanoma 104% | UACC-62 melanoma 109% | SK-MEL-28 melanoma 109%

O=C(c1ccccc1)c1ccc2nc(-c3ccc(F)cc3)[nH]c2c1
inactive: HCT-15 colon 23.4% | HT29 colon 63.6% | SNB-75 CNS 82% | SNB-19 CNS 75.2% | PC-3 prostate 56.4% | SK-MEL-5 melanoma 60.2% | UACC-62 melanoma 43.2% | LOX IMVI melanoma 14.3% | SK-MEL-28 melanoma 63.3%
active: U251 CNS -26.5%

O=C(COc1ccc(NC(=O)Nc2ccc(Cl)c(Cl)c2)cc1)N=Nc1c(O)[nH]c2ccccc12
inactive: HCT-15 colon 56.1% | SK-MEL-5 melanoma 25.2%
active: HT29 colon -45.9% | SNB-75 CNS -39.5% | SNB-19 CNS -24.5% | U251 CNS -87.7% | PC-3 prostate -44.6% | UACC-62 melanoma -56.5% | SK-MEL-28 melanoma -90.4%

O=C(O)Cn1c(O)c(/C=C2/C=c3cc4c(cc3=NC2=O)OCCO4)sc1=S
inactive: HCT-15 colon 98.5% | HT29 colon 119% | SNB-75 CNS 101% | SNB-19 CNS 97.9% | U251 CNS 109% | PC-3 prostate 106% | SK-MEL-5 melanoma 107% | UACC-62 melanoma 94.8% | LOX IMVI melanoma 93.6% | SK-MEL-28 melanoma 116%

COc1ccc2oc(=O)c(C3(C)NC(=O)c4c(/C=C/C(=O)OC(C)(C)C)cccc4N3)cc2c1 (stereo not drawn)
active: SK-MEL-5 melanoma -59.8%
inactive: HCT-15 colon 32.6% | HT29 colon 39.1% | SNB-75 CNS 56.3% | SNB-19 CNS 50.8% | U251 CNS 48.4% | PC-3 prostate 15.6% | UACC-62 melanoma 20.4% | LOX IMVI melanoma 49.1% | SK-MEL-28 melanoma 40.6%
